This is a sample that favours compounds with a hit; in the whole collection about 3.6% have one here.
Pf apPOL inh: Pf-apPOL DNA polymerase inhibition. hit rate 0.25% among 210,000. inhibition, % at 10 µM. Recombinant Pf-apPOL, molecular beacon fluorescence, 1.5 h
mHTT CaM bind: inhibitors of human mutant huntingtin-calmodulin interaction | hit rate 3.6% among 190,000 | AlphaScreen His-mHTT/GST-CaM binding, luminescence | inhibition, % at 15 µM;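 further: 0% = both proteins with DMSO and 100% = one protein alone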
The depositor's hits bear a star; x = not tested or not shown; + = active, no number; ! = not active in a repeat. No stated cut-off is given here; in the data, active means inhibition above about 50%; inactive means the rest.

SMILES	Pf apPOL inh	mHTT CaM bind
NC(=O)c1cc(NC(=O)Cc2ccccc2)ccc1N1CCOCC1	-7.3	-0.7
Cn1nc(C(=O)NCc2ccccc2)c2c1CCN(C(=O)c1ccc(Br)o1)C2	-4.0	15.6
Cc1noc(CNC(=O)c2ccc(-n3cccc3)cc2)n1	6.8	1.4
CC1(C)CC(NC(=O)Cc2ccccc2)CC(C)(CNC(=O)Cc2ccccc2)C1 (configuration not stated)	1.1	35.4
Cn1c(=O)n(C)c2cc(/C=C(\C#N)c3nc4ncc(Br)cc4[nH]3)ccc21	6.2	10.0
Cc1nc(-c2cnccn2)[nH]c(=O)c1C	-12.5	70.8*
CC(=O)NCC(=O)N(C)C(C(=O)Nc1ccc2c(c1)OCO2)c1ccccc1 (configuration not stated)	-2.0	5.0
O=C1OC(c2ccc(Cl)cc2)=C/C1=C\c1ccccc1	-18.6	7.0
Cn1cc(CC(=O)NCc2cccs2)c2cccnc21	3.1	6.2
CNC(=O)c1cc(Nc2nnc(-c3ccc(OC)cc3)c3ccccc23)ccc1OC	-29.7	50.0
COc1ccc(C2C3=C(CCCC3=O)Nc3nc(-c4ccccc4)nn32)cc1OC (configuration not stated)	-0.3	75.6*
Cc1c(C)n(CC(O)CNc2ccc(I)cc2)c2ccccc12 (configuration not stated)	4.7	99.0*
Cc1noc(-c2nn(C)c3c2CN(C(=O)Cc2ccsc2)CC3)n1	0.7	22.1
CCN1CCN(c2ncc3c(n2)CCN(Cc2ccccc2F)C3)CC1	-3.1	56.3*
COc1cccc(CN2CCc3c(cc(C(=O)NCCN4CCOCC4)n3C)C2)c1	-5.8	13.7
Cc1ccc(C2Nc3ccccc3C(=O)N2c2ccc(N(C)C)cc2)cc1 (configuration not stated)	-0.7	1.0
COc1ccccc1CNS(=O)(=O)c1ccc(OC)c(OC)c1	-5.7	-2.0
CN1CCCNC1c1ccc(-c2ccc(Br)cc2)o1 (configuration not stated)	-4.4	20.0
N#Cc1cc2c(N)c(C(=O)Nc3ccccc3Oc3ccccc3)sc2nc1N	-1.3	81.0*
O=C(NCCCc1ccccc1)C1(n2cccc2)CCCCC1	-6.1	50.5*
CCOc1ccc(NS(=O)(=O)c2ccc3[nH]c4c(c3c2)CCCCC4)cc1	-6.3	94.4*
CN1C(=O)c2ccc(C(=O)O)cc2C1=O	6.3	-1.4
N#Cc1c(C(F)(F)F)cc(=O)n2c1[nH]c1ccccc12	2.8	-6.0
CCN1CCN(c2ncc3c(n2)CCN(Cc2cccc(Cl)c2)C3)CC1	1.2	78.3*
CCOC(=O)N1CCc2c(sc(NC(=O)c3cc(C)on3)c2C(=O)OC)C1	-2.0	-12.1
SMILES	Pf apPOL inh	mHTT CaM bind
COc1cc(C2CC(=O)Nc3n[nH]c(-c4ccc(Cl)cc4)c32)ccc1O (configuration not stated)	2.5	100.0*
O=C(NCc1cccnc1)/C(=N\O)c1ccccn1	11.4	+
O=C(Cc1ccc(O)cc1)NCCNC(=S)NCc1ccccc1	-5.9	x
COc1ccc(N2CC(CNS(=O)(=O)c3ccc4c(c3)CCCC4)CC2=O)cc1 (configuration not stated)	-5.8	14.3
COc1ccc(-c2nnc(-c3cccc([N+](=O)[O-])c3)o2)cc1	6.1	-13.1
O=C1C(=Cc2ccc3c(c2)OCO3)Oc2c1ccc1c2CN(Cc2ccccn2)CO1	-37.5	100.2*
CCOC(=O)Oc1cc2oc(=O)sc2cc1Br	6.8	22.0
CCCSc1nnc2c(n1)OC(c1cccnc1)Nc1ccccc1-2 (configuration not stated)	51.9*	0.0
Cc1c(Cl)c(=O)[nH]c2ccccc12	-8.5	x
CCN(CC)CCNC(=O)CN1C(=O)/C(=C/c2cccc(Cl)c2)Sc2ccccc21	0.2	11.0
O=[N+]([O-])c1cc(SCc2ccco2)c2c(C3OCCO3)nn(-c3ccccc3)c2c1	-2.3	78.0*
O=C1CCCC2=C1C(c1cc([N+](=O)[O-])ccc1O)C1=C(N2)c2ccccc2C1=O (configuration not stated)	3.8	56.0*
O=C1c2c(O)cc(O)cc2OC(c2ccc(O)c(O)c2)C1O (configuration not stated)	-0.4	x
Clc1ccc(OC2CCCNC2)cc1 (configuration not stated)	x	-2.8
COc1ccc2oc(=O)c(-c3csc(/C(C#N)=C/c4ccc(F)cc4)n3)cc2c1	1.3	2.0
COc1cc(Cl)ccc1C(=O)N1CCN(c2nc(CN3CCCCC3)cs2)CC1	1.4	15.9
O=C1CSC(c2ccc(Br)cc2)N1c1ccc(Br)cn1 (configuration not stated)	-1.6	-25.0
Cc1ccc(-n2nc(C)c3sc(N4CCCC(C(=O)Nc5ccccc5C)C4)nc32)cc1 (configuration not stated)	-9.3	1.3

Assay outcomes as filed in PubChem.
